# Source: the supplement of paper PMC12645437, “Orthogonal IMiD-Degron Pairs Induce Selective Protein Degradation in Cells” (ACS Chemical Biology, 2025)
# Whole data set: some 8,300 sequences, median “log2 fold change of degron read counts, EGFP-low vs EGFP+ sorted cells (limma voom), compound-induced degradation” near -1.1, cut for the highest 2% near 3.2. The list comes from a sample in which the highest values are over-represented; it also holds similar and randomly drawn sequences.
# Target: T1, CRBN, Q96SW2
# T1 chain: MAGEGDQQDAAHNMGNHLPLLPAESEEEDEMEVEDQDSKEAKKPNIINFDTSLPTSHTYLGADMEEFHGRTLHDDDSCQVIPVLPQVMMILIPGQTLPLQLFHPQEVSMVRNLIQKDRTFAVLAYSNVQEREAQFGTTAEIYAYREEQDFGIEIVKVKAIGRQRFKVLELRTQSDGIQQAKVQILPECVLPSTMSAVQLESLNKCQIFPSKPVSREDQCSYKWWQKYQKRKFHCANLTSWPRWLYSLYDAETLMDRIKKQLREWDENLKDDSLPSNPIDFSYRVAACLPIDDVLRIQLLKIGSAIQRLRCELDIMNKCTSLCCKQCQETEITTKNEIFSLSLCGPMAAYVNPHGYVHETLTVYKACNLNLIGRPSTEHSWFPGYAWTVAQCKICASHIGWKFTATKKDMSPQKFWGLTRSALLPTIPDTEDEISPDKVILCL
# Assay: log2 fold change of degron read counts, EGFP-low vs EGFP+ sorted cells (limma voom), compound-induced degradation; higher = more compound-induced degradation of the degron-EGFP fusion; degrons are variants of IKZF1/3 zinc finger 2; compound dose not given here
# Conditions: Jurkat, 18 h
# Method: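 Pooled library of 8380 IKZF3 ZF2 degron mutants (positions 146-167 varied within the IKZF3 130-189 degron; only the varied core is printed, flanks not printed) fused to EGFP with IRES-mCherry, lentivirally expressed in Jurkat cells. mCherry+ cells were treated with one IMiD compound for 18 h (dose not stated) and FACS-sorted into EGFP-low and EGFP+ populations. Degron sequences were counted by NGS, and log2FC (EGFP-low vs EGFP+) was estimated by limma voom over 3 biological replicates.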
# [1] = compound: compound 19 (5-tert-butyl-thalidomide)
# [2] = compound: compound 22 (5-morpholino-thalidomide)
# [3] = compound: compound 33 (diphenyl IMiD analogue)
# 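Note: pooled lentiviral library of zinc finger degron-EGFP fusions in mCherry-positive Jurkat cells, FACS-sorted after compound exposure, with degron abundance counted by next-generation sequencing.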
Sequence,log2 fold change of degron read counts [1],log2 fold change of degron read counts [2],log2 fold change of degron read counts [3],log2 fold change of degron read counts (compound: thalidomide)
"FKCPVCGASFTQKGNLLRHIKL [46F_47K_49P_50V_52G_53A_54S_55F_67L_, Q9UKT9]",1.07,-1.4,-1.51,0.152
"FACPVCGASFTQKGNLLRHIKL [46F_47A_49P_50V_52G_53A_54S_55F_67L_, Q9UKT9]",3.54,2.15,1.39,1.39
"FGCPVCGASFTQKGNLLRHIKL [46F_47G_49P_50V_52G_53A_54S_55F_67L_, Q9UKT9]",3.39,2.36,2.57,1.08
"FDCPVCGASFTQKGNLLRHIKL [46F_47D_49P_50V_52G_53A_54S_55F_67L_, Q9UKT9]",2.73,0.654,1.35,1.92
"FNCPVCGASFTQKGNLLRHIKL [46F_47N_49P_50V_52G_53A_54S_55F_67L_, Q9UKT9]",2.78,1.17,1.06,0.433
"FSCPVCGASFTQKGNLLRHIKL [46F_47S_49P_50V_52G_53A_54S_55F_67L_, Q9UKT9]",3.33,2.24,2.42,1.71
"FTCPVCGASFTQKGNLLRHIKL [46F_47T_49P_50V_52G_53A_54S_55F_67L_, Q9UKT9]",1.45,2.72,2.67,2.79
"FFCPVCGASFTQKGNLLRHIKL [46F_47F_49P_50V_52G_53A_54S_55F_67L_, Q9UKT9]",3.04,3.18,2.27,1.42
"FQCPVCGASFTQKGNLLRHIKL [46F_47Q_49P_50V_52G_53A_54S_55F_67L_, Q9UKT9]",2.35,2.72,2.38,3.6
"FECPVCGASFTQKGNLLRHIKL [46F_47E_49P_50V_52G_53A_54S_55F_67L_, Q9UKT9]",1.95,-0.732,2.2,2.9
"FMCPVCGASFTQKGNLLRHIKL [46F_47M_49P_50V_52G_53A_54S_55F_67L_, Q9UKT9]",1.06,2.04,2.75,2.02
"FVCPVCGASFTQKGNLLRHIKL [46F_47V_49P_50V_52G_53A_54S_55F_67L_, Q9UKT9]",0.217,2.83,2.01,2.79
"FSCNICGATFTQKGNLLRHIKL [46F_47S_49N_50I_52G_53A_54T_55F_67L_, Q9UKT9]",0.862,1.72,1.81,0.773
"FRCSVCGHPFTQKGNLLRHIKL [46F_47R_49S_50V_52G_53H_54P_55F_67L_, Q9UKT9]",-1.61,0.0411,-0.252,-0.256
